# Results as given in the supplement of paper PMC8728848.
# About 410 targets per protein were measured; listed, in parts, are those with the strongest signals and a random draw of the rest.
# B1: PNA (Arachis hypogaea), P02872 (protein)
# chain: MKPFCVFLTFFLLLAASSKKVDSAETVSFNFNSFSEGNPAINFQGDVTVLSNGNIQLTNLNKVNSVGRVLYAMPVRIWSSATGNVASFLTSFSFEMKDIKDYDPADGIIFFIAPEDTQIPAGSIGGGTLGVSDTKGAGHFVGVEFDTYSNSEYNDPPTDHVGIDVNSVDSVKTVPWNSVSGAVVKVTVIYDSSTKTLSVAVTNDNGDITTIAQVVDLKAKLPERVKFGFSASGSLGGRQIHLIRSWSFTSTLITTTRRSIDNNEKKIMNMASA
# What was measured:
# Assay in all cases: glycan array binding signal (z-score within array); higher = stronger binding
# Settings in all cases: glycan notation: IUPAC condensed, linker removed
# [1] = molecular target: Fuc(a1-2)Gal(b1-3)[Fuc(a1-4)]GlcNAc(b1-3)[Gal(b1-4)GlcNAc(b1-6)]Gal(b1-4)Glc
# In short: (§1)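 The binding signal is a Z-score computed within each array. Data were drawn from 3228 arrays in the Consortium for Functional Glycomics database, restricted to those with a known protein sequence. Scores were averaged over arrays of the same protein sequence at different concentrations or buffers, and over linkers, and negative values can be taken as non-binding.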
# [2] = molecular target: Fuc(a1-2)Gal(b1-4)GlcNAc(b1-2)Man(a1-3)[Fuc(a1-2)Gal(b1-4)GlcNAc(b1-2)Man(a1-6)]Man(b1-4)GlcNAc(b1-4)GlcNAc
# In short: as §1
# [3] = molecular target: Fuc(a1-2)Gal(b1-4)GlcNAc(b1-3)Gal(b1-4)GlcNAc
# In short: as §1
# [4] = molecular target: Fuc(a1-2)Gal3S(b1-4)GlcNAc
# In short: as §1
# [5] = molecular target: Fuc(a1-2)[Gal(a1-3)]Gal(b1-4)[Fuc(a1-3)]Glc
# In short: as §1
# [6] = molecular target: Fuc(a1-2)[GalNAc(a1-3)]Gal(b1-4)GlcNAc(b1-3)GalNAc
# In short: as §1
# [7] = molecular target: Fuc(a1-3)[3dGal(b1-4)]Glc
# In short: as §1
# [8] = molecular target: Fuc(a1-3)[Gal(b1-4)]GlcNAc(b1-2)Man(a1-3)[Fuc(a1-3)[Gal(b1-4)]GlcNAc(b1-2)Man(a1-6)]Man(b1-4)GlcNAc(b1-4)GlcNAc
# In short: as §1
# [9] = molecular target: Fuc(a1-3)[Gal(b1-4)]GlcNAc(b1-2)Man(a1-3)[Fuc(a1-3)[Gal(b1-4)]GlcNAc(b1-2)Man(a1-6)]Man(b1-4)GlcNAc(b1-4)[Fuc(a1-6)]GlcNAc
# In short: as §1
# [10] = molecular target: Fuc(a1-3)[Gal3S(b1-4)]Glc
# In short: as §1
# [11] = molecular target: Fuc(a1-6)GlcNAc
# In short: as §1
# [12] = molecular target: Gal(a1-2)Gal
# In short: as §1
# [13] = molecular target: Gal(a1-3)Gal(b1-4)GlcNAc(b1-2)Man
# In short: as §1
# [14] = molecular target: Gal(b1-3)Gal(b1-4)GlcNAc
# In short: as §1
# [15] = molecular target: Gal(b1-3)GalNAc(a1-3)[Fuc(a1-2)]Gal(b1-4)Glc
# In short: as §1
# [16] = molecular target: Gal(b1-3)GalNAc(a1-3)[Fuc(a1-2)]Gal(b1-4)GlcNAc
# In short: as §1
# [17] = molecular target: Gal(b1-3)GalNAc(b1-3)Gal
# In short: as §1
# [18] = molecular target: Gal(b1-3)GalNAc(b1-3)Gal(a1-4)Gal(b1-4)Glc
# In short: as §1
# [19] = molecular target: Gal(b1-3)GalNAc(b1-4)Gal(b1-4)Glc
# In short: as §1
# [20] = molecular target: Gal(b1-3)GalNAc(b1-4)Gal3S(b1-4)Glc
# In short: as §1
# [21] = molecular target: Gal(b1-3)GalNAc(b1-4)[Neu5Ac(a2-3)]Gal(b1-4)Glc
# In short: as §1
# [22] = molecular target: Gal(b1-3)GalNAc(b1-4)[Neu5Gc(a2-3)]Gal(b1-4)Glc
# In short: as §1
# [23] = molecular target: Gal(b1-3)GlcNAc(b1-3)Gal(b1-4)Glc
# In short: as §1
# [24] = molecular target: Gal(b1-3)[GlcNAc(b1-6)]GalNAc
# In short: as §1
# [25] = molecular target: Gal(b1-4)GlcNAc(b1-2)Man(a1-3)[GlcNAc(b1-4)][Gal(b1-4)GlcNAc(b1-2)Man(a1-6)]Man(b1-4)GlcNAc(b1-4)GlcNAc
# In short: as §1
# [26] = molecular target: Gal(b1-4)GlcNAc(b1-2)Man(a1-6)Man(b1-4)GlcNAc(b1-4)GlcNAc
# In short: as §1
# [27] = molecular target: Gal(b1-4)GlcNAc(b1-2)[Gal(b1-4)GlcNAc(b1-4)]Man(a1-3)[Gal(b1-4)GlcNAc(b1-2)Man(a1-6)]Man(b1-4)GlcNAc(b1-4)GlcNAc
# In short: as §1
# [28] = molecular target: Gal(b1-4)GlcNAc(b1-2)[Gal(b1-4)GlcNAc(b1-6)]Man(a1-6)[Gal(b1-4)GlcNAc(b1-2)Man(a1-3)]Man(b1-4)GlcNAc(b1-4)[Fuc(a1-6)]GlcNAc
# In short: as §1
# [29] = molecular target: Gal(b1-4)GlcNAc(b1-3)Fuc
# In short: as §1
# [30] = molecular target: Gal(b1-4)GlcNAc(b1-3)[Fuc(a1-3)GlcNAc(b1-6)]Gal(b1-4)Glc
# In short: as §1
# [31] = molecular target: Gal(b1-4)GlcNAc(b1-3)[Gal(b1-4)GlcNAc(b1-6)]Gal(b1-4)GlcNAc
# In short: as §1
# [32] = molecular target: Gal(b1-4)GlcNAc(b1-3)[Gal(b1-4)GlcNAc(b1-6)]Gal(b1-4)GlcNAc(b1-3)[Gal(b1-4)GlcNAc(b1-6)]Gal(b1-4)GlcNAc(b1-3)[Gal(b1-4)GlcNAc(b1-6)]Gal(b1-4)GlcNAc(b1-3)[Gal(b1-4)GlcNAc(b1-6)]Gal(b1-4)GlcNAc(b1-3)Gal(b1-4)Glc
# In short: as §1
# [33] = molecular target: Gal(b1-4)GlcNAc(b1-6)[Gal(b1-3)]GalNAc
# In short: as §1
# [34] = molecular target: Gal3S(b1-4)[Fuc(a1-3)]Glc
# In short: as §1
# [35] = molecular target: Gal6S(b1-3)GlcNAc6S
# In short: as §1
# [36] = molecular target: Gal6S(b1-4)Glc
# In short: as §1
# [37] = molecular target: GalNAc(b1-3)Gal(a1-4)Gal(b1-4)GlcNAc
# In short: as §1
# [38] = molecular target: GalNAc(b1-4)Gal3S(b1-4)Glc
# In short: as §1
# [39] = molecular target: Glc(a1-2)Glc
# In short: as §1
binder,measurement,setting,value
B1,glycan array binding signal (z-score),[1],-0.127
same,glycan array binding signal (z-score),[2],-0.116
same,glycan array binding signal (z-score),[3],-0.144
same,glycan array binding signal (z-score),[4],-0.183
same,glycan array binding signal (z-score),[5],-0.09
same,glycan array binding signal (z-score),[6],-0.177
same,glycan array binding signal (z-score),[7],-0.195
same,glycan array binding signal (z-score),[8],-0.106
same,glycan array binding signal (z-score),[9],-0.162
same,glycan array binding signal (z-score),[10],-0.195
same,glycan array binding signal (z-score),[11],-0.195
same,glycan array binding signal (z-score),[12],-0.169
same,glycan array binding signal (z-score),[13],-0.115
same,glycan array binding signal (z-score),[14],-0.001
same,glycan array binding signal (z-score),[15],6
same,glycan array binding signal (z-score),[16],8.53
same,glycan array binding signal (z-score),[17],5.33
same,glycan array binding signal (z-score),[18],3.33
same,glycan array binding signal (z-score),[19],7.85
same,glycan array binding signal (z-score),[20],9.11
same,glycan array binding signal (z-score),[21],3.91
same,glycan array binding signal (z-score),[22],4.74
same,glycan array binding signal (z-score),[23],0.203
same,glycan array binding signal (z-score),[24],3.79
same,glycan array binding signal (z-score),[25],-0.309
same,glycan array binding signal (z-score),[26],-0.171
same,glycan array binding signal (z-score),[27],-0.118
same,glycan array binding signal (z-score),[28],-0.186
same,glycan array binding signal (z-score),[29],-0.195
same,glycan array binding signal (z-score),[30],-0.247
same,glycan array binding signal (z-score),[31],-0.153
same,glycan array binding signal (z-score),[32],4.16
same,glycan array binding signal (z-score),[33],5.42
same,glycan array binding signal (z-score),[34],-0.222
same,glycan array binding signal (z-score),[35],-0.244
same,glycan array binding signal (z-score),[36],-0.174
same,glycan array binding signal (z-score),[37],-0.197
same,glycan array binding signal (z-score),[38],-0.195
same,glycan array binding signal (z-score),[39],-0.195
